Measured values: PubChem BioAssay
Where “and” joins values, the source holds several entries; their conditions need not be identical. Identical values can stand only once. Calls of active or inactive are those of the source.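 The calls were made as follows: active = compounds killing one labelled cell type while sparing the other, by normalised counts and ratio limits, not self-fluorescent; inactive = the rest.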

Assay: EMT-state selective cytotoxicity in co-culture – imaging, PC-3E GFP, TEM4-18 mCherry, primary screen (AID 1345086);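 also: cells exposed to compound for 72 h before imaging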;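 as to red/green cell ratio (normalised): normalised mesenchymal count divided by normalised epithelial count so high means epithelial killing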
Settings: PC-3E GFP / TEM4-18 mCherry co-culture, imaging cell counts, at 1 µM; for red/green cell ratio (normalised): actives lie on both sides, counts scaled to control wells, 1 = unselective
[1] = measured here: epithelial PC-3E GFP cell survival
[2] = measured here: mesenchymal TEM4-18 mCherry cell survival

| SMILES | red/green cell ratio (normalised) | normalised cell number [1] | normalised cell number [2] |
| --- | --- | --- | --- |
| Cc1c(Nc2ncccc2C(=O)O)cccc1C(F)(F)F | 1.03 (inactive) and 0.93 (inactive) | 1.09 and 1.11 | 1.12 and 1.03 |
| Nc1nc2c(c(=O)[nH]1)N(C=O)C(CNc1ccc(C(=O)N[C@@H](CCC(=O)O)C(=O)O)cc1)CN2 (stereo not given in full) | 1.45 (inactive) | 0.95 | 1.38 |
| COc1c2occc2c(OC)c2c(=O)cc(C)oc12 | 0.89 (inactive) | 1.07 | 0.95 |
| CCN(CC)CCNc1ccc(CO)c2sc3ccccc3c(=O)c12 | 1.17 (inactive) | 0.63 | 0.74 |
| Nc1ccc(C(=O)O)c(O)c1 | 0.88 (inactive) | 1.36 | 1.19 |
| O=C1c2cccc(O)c2C(=O)c2c(O)cccc21 | 1.24 (inactive) | 1.22 | 1.51 |
| CCCCCCCCCCCCCCCCC(C(=O)O)C(O)(CC(=O)O)C(=O)O (stereo not given) | 1.03 (inactive) | 1 | 1.03 |
| C=CCc1ccc(O)c(OC)c1 | 1.2 (inactive) | 0.95 | 1.13 |
| C[N+]1(CCCCC[N+]2(C)CCCC2)CCCC1 | 0.92 (inactive) | 1.09 | 1 |
| NC(=O)c1ccccc1O | 0.96 (inactive) | 0.98 | 0.94 |
| Cc1cc(C)cc(OCC2CNC(=O)O2)c1 (stereo not given) | 1.5 (inactive) | 0.43 | 0.64 |
| C#CCN(C)Cc1ccccc1 | 1.02 (inactive) | 1.04 | 1.05 |
| CC(N)CCCC(C)(C)O (stereo not given) | 0.95 (inactive) | 0.99 | 0.93 |
| Oc1ccc(Cl)c2cccnc12 | 1.13 (inactive) | 1.27 | 1.45 |
| Nc1c2ccccc2nc2ccccc12 | 0.95 (inactive) | 0.63 | 0.6 |
| Cc1cccc(C(=O)O)c1O | 1 (inactive) | 0.79 | 0.79 |
| COc1ccccc1OCC(O)CO (stereo not given) | 1.05 (inactive) | 1.11 | 1.17 |
| CCCCN(CCCC)CCCOC(=O)c1ccc(N)cc1 | 1.16 (inactive) | 1.04 | 1.2 |
| C/C=C/c1ccc(OC)cc1 | 1.24 (inactive) | 1.08 | 1.34 |
| NS(=O)(=O)c1cc2c(cc1Cl)NC(CSCc1ccccc1)=NS2(=O)=O | 1.25 (inactive) | 1.02 | 1.28 |

| SMILES | red/green cell ratio (normalised) | normalised cell number [1] | normalised cell number [2] |
| --- | --- | --- | --- |
| CCCCc1nc(Cl)c(CO)n1Cc1ccc(-c2ccccc2-c2nn[nH]n2)cc1 | 1.09 (inactive) | 1.34 | 1.46 |
| COc1ccc(-c2cc(C(F)F)nn2-c2ccc(S(N)(=O)=O)cc2)cc1F | 0.98 (inactive) | 1.12 | 1.1 |
| CC1(C)S[C@@H]2[C@H](NC(=O)C(C(=O)O)c3ccccc3)C(=O)N2[C@H]1C(=O)O (stereo not given in full) | 1.24 (inactive) | 0.99 | 1.23 |
| CC(C)(C)CC(C)(C)c1ccc(O)c(Cc2ccc(Cl)cc2Cl)c1 | 0.81 (inactive) | 1.02 | 0.82 |
| O=C(COc1ccc(Cl)cc1)N1CCN(Cc2ccc3c(c2)OCO3)CC1 | 0.96 (inactive) | 0.94 | 0.9 |
| CC(N)C(=O)OC(C)(C)Cc1ccc(Cl)cc1 (stereo not given) | 1.21 (inactive) | 0.96 | 1.16 |
| Cc1ccc2c(Cl)cc(Cl)c(O)c2n1 | 0.8 (inactive) | 1.22 | 0.98 |
| O=C(O)CCCCC1CCSS1 (stereo not given) | 0.99 (inactive) | 0.91 | 0.9 |
| CCCCOc1ccc(C(=O)CCN2CCCCC2)cc1 | 1.3 (inactive) | 1.09 | 1.41 |
| Oc1c(I)cc(I)c2cccnc12 | 1.31 (inactive) | 1.01 | 1.32 |
| CN(C)CCOC(=O)C(c1ccccc1)C1(O)CCCC1 (stereo not given) | 1.07 (inactive) | 1.42 | 1.52 |
| COc1cccc(OC)c1C(=O)N[C@@H]1C(=O)N2[C@@H]1SC(C)(C)[C@@H]2C(=O)O | 1 (inactive) | 1.16 | 1.15 |
| NC(N)=NS(=O)(=O)c1ccc(N)cc1 | 1.03 (inactive) | 0.95 | 0.98 |
| CN1CCCN=C1COC(=O)C(O)(c1ccccc1)C1CCCCC1 (stereo not given) | 1.18 (inactive) | 1.21 | 1.43 |
| Cc1ccnc(NS(=O)(=O)c2ccc(N)cc2)n1 | 1.35 (inactive) | 0.98 | 1.33 |
| CCCCCCCCCCCCCCCCCCOCC(O)CO (stereo not given) | 1 (inactive) | 0.96 | 0.96 |
| N[C@@H](CCC(=O)N[C@@H](CS)C(=O)NCC(=O)O)C(=O)O | 1.12 (inactive) | 0.76 | 0.85 |
| O=C(O)CCCCCCCC(=O)O | 0.99 (inactive) | 1.08 | 1.07 |
| CN(C)C(=O)Oc1cccc([N+](C)(C)C)c1 | 1.18 (inactive) | 0.88 | 1.04 |
| O=C(O)c1ccc(S(=O)(=O)N(Cl)Cl)cc1 | 0.95 (inactive) | 1.13 | 1.08 |
